# Screens: PubChem BioAssay, several laboratories
# ssDAF12 agonist: S. stercoralis DAF-12 activation, primary screen. HEK293 ssDAF-12/GRIP1 lit1-tk-luc reporter, luminescence; % of 3 µM dafachronic acid response. AID 652126. activation, % at 6.8 µM. 370,000 tested, 1% active;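 active = activation above the mean over all tested compounds plus 3 SD, cut at about 0.9% in these data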;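 also: 0% = DMSO-only wells and 100% = 3 µM delta7-dafachronic acid wells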
# DAX1 inh-1: inhibitors of DAX1 repression of SF-1 activated StAR promoter; HEK293T StAR-luciferase reporter, SF-1/DAX-1 repression relief; inhibition, % at 6.8 µM; 370,000 tested, 1.1% active; AID 652010;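 active = inhibition above the mean over all tested compounds plus 3 SD, cut at about 3.6% in these data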;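 also: 0% = DAX-1 cells with DMSO and 100% = cells lacking DAX-1 with DMSO; higher inhibition means more luminescence from relief of DAX-1 repression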
# hgDAF12 agonist: activates the H. glycines DAF-12 receptor ligand-binding domain; HEK293 GAL4-hgDAF12 UAS-luciferase reporter, agonist luminescence; normalized to butyrate control; 370,000 tested, 1.8% active; activation, % at 6.8 µM; AID 687014;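 active = activation above a cutoff set at the mean of all screened compounds plus 3 SD, cut at about 10% in these data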;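 also: 0% = DMSO wells and 100% = sodium butyrate wells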
# PolyA inhibitor: inhibitors of polyadenylation in S. cerevisiae | S. cerevisiae SKY197-pL101 polyadenylation reporter, beta-gal luminescence; efflux-impaired pdr1/pdr3 knockout yeast; score 100 = 6 SD above DMSO | 300,000 tested, 0.02% active | activity score, % at 12 µM;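 active = lowest replicate activity score at least 50, where 100 means six control SD above control mean; inconclusive = lowest score under 50 but half or more replicates reach 50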;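 also: yeast exposed to compound for 9 h at 30 °C; higher score means more reporter readthrough which indicates perturbed polyadenylation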
# hcDAF-12 act: activates DAF-12 receptor from parasite H. contortus; HEK293 hcDAF-12 lit1-tk-luc reporter, luminescence; 0% DMSO, 100% Δ7-dafachronic acid; activation, % at 6.8 µM; 370,000 tested, 1.4% active; AID 652067;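 active = activation above the mean of all tested compounds plus 3 SD, cut at about 5.5% in these data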;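 also: 100% = response to 3 µM Δ7-dafachronic acid high control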
# DAX1 inh-2: inhibits human nuclear receptor DAX1; P51843; HEK293 Gal4-DAX1 luciferase reporter, luminescence; inhibition, % at 6.75 µM; 340,000 tested, 0.99% active;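 active = inhibition above the mean over all tested compounds plus 3 SD, cut at about 4.2% in these data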;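 also: 0% = DAX1-transfected cells with DMSO and 100% = empty-vector control cells with DMSO; inhibition shows as a rise in luminescence from relieved DAX1 repression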
# Target sequence (P51843 207-470 limits assumed): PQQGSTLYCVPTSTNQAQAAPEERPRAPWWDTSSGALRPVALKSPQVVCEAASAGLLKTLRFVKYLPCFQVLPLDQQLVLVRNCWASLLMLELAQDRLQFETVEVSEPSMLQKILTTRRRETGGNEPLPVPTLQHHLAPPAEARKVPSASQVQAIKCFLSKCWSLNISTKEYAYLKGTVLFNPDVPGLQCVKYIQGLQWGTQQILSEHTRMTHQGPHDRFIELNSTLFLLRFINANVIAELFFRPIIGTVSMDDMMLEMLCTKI
# DAX1 inh confirm: confirmation of human DAX1 (NR0B1) inhibitors; AID 652134; 2,400 tested, 87% active; shares compounds with DAX1 inh-1; HEK293T StAR-promoter luciferase reporter, SF-1/DAX-1 repression; inhibition, % at 6.8 µM;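 active = inhibition above the average of every tested compound plus 3 SD, cut at about 3.8% in these data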;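 also: 0% = DAX-1 cells with DMSO and 100% = no DAX-1 control cells with DMSO; active compounds raise luminescence by relieving repression of the StAR reporter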
# Target sequence (P51843 whole entry, looked up): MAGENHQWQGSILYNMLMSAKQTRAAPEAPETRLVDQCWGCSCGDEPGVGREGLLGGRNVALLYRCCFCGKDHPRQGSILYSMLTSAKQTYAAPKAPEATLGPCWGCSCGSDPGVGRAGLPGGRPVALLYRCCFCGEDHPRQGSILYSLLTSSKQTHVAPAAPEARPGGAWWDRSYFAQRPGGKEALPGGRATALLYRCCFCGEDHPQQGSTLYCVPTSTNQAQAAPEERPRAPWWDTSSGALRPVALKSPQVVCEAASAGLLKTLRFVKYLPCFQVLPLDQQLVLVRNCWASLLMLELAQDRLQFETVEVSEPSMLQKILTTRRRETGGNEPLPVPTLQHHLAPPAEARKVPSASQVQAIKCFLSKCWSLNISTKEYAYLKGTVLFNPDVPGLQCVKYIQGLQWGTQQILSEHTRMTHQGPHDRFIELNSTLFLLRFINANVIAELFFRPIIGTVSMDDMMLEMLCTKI
# SF1 AF2mut Luc: counter-screen for DAX1 inhibitors: nonselective inhibitors with SF-1 AF2 mutant; shares compounds with DAX1 inh-1; HEK293 StAR-luciferase, luminescence; inhibition, % at 6.8 µM; 2,400 tested, 78% active; AID 652136;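 active = inhibition above the mean of all tested compounds plus 3 SD, cut at about 3% in these data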;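 also: 0% = DAX-1 transfected cells with DMSO and 100% = cells without DAX-1 with DMSO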
# LXRb hcDAF ctr: counter-screen for hcDAF-12 agonists: agonists of human LXR-beta | AID 743027 | activation, % at 6.8 µM | 3,400 tested, under 10 active | shares compounds with hcDAF-12 act | HEK293 Gal4-LXR tk-luc reporter, luminescence, 24 h; normalized: DMSO 0%, positive control 100%;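 active = mean percent activation of the reporter above a cutoff set as the average over tested compounds plus their standard deviation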
# hcDAF12 conf: hcDAF-12 agonism, confirmation assay. AID 743032. HEK293 hcDAF-12 lit1-tk-luc reporter, luminescence; % of Δ7-dafachronic acid response. shares compounds with hcDAF-12 act. 3,400 tested, 61% active. activation, % at 6.8 µM;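 active = mean activation across triplicate tests above the threshold derived from the earlier primary screen, cut at about 5.5% in these data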;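 also: 0% = DMSO only wells and 100% = 3 µM Δ7-dafachronic acid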
# hgDAF12 ag: confirmation of H. glycines DAF-12 agonists; HEK293 GAL4-hgDAF12 luciferase reporter, agonist mode; percent of butyrate response; 3,300 tested, 80% active; shares compounds with hgDAF12 agonist; activation, % at 6.8 µM;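 active = mean activation over triplicate wells above the hit cutoff derived from the earlier primary screen, cut at about 11% in these data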;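 also: 0% = DMSO low control and 100% = 2 mM sodium butyrate high control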
# LXR ag 2: activates human LXR-beta, counter-screen for DAF-12 agonists; 3,300 tested, under 10 active; shares compounds with hgDAF12 agonist; HEK293 Gal4-LXR luciferase reporter, 24 h; activation, % at 6.8 µM;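 active = mean activation of the triplicate above a set limit carried over from the primary screen, none filed active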
# Active calls of the source: *; ? = inconclusive; / = no result given. Sampled rows, rich in hits. Any-hit rate of the full collection: about 4.1%.
SMILES,ssDAF12 agonist,DAX1 inh-1,hgDAF12 agonist,PolyA inhibitor,hcDAF-12 act,DAX1 inh-2,DAX1 inh confirm,SF1 AF2mut Luc,hgDAF12 ag,LXR ag 2,others
S=C1Nc2ccccc2CS1,-1,-1,1,/,-1,-2,/,/,/,/,
O=[N+]([O-])c1ccccc1OCCCn1cnc2ccccc21,-1,5.5*,17*,0,0,2,7.2*,4.3*,16*,1,
O=C(Nc1nnc([C@@H]2C[C@H](O)[C@@H](CO)O2)s1)c1cccc2ccccc12,1,5.0*,25*,/,4,/,8.7*,5.6*,13*,1,
CC(C)CNC(=O)c1cc(-c2ccco2)on1,-1,1,7,5,2,0,/,/,/,/,
Cc1nc(-c2ccccc2)sc1-c1ccnn1C,1,6.2*,16*,-3,8.8*,4,15*,7.9*,18*,1,LXRb hcDAF ctr=1;hcDAF12 conf=5.8*
Nc1cc(=O)[nH]c(SCC(=O)Nc2ncc(C(F)(F)F)cc2Cl)n1,-2,-1,2,27,-2,0,/,/,/,/,
CC(=O)Nc1cccc(-c2cc(C(C)=O)c3n(c2=O)CCC3)c1,-1,0,3,/,-1,/,/,/,/,/,
Cc1cccc(/C(N)=N/OC(=O)c2ccc3c(c2)OCO3)c1,0,5.4*,15*,11,8.6*,1,11*,6.8*,14*,1,LXRb hcDAF ctr=1;hcDAF12 conf=6.7*
Oc1cccc(-c2nc3ccccc3s2)c1,3.6*,5.3*,17*,-24,21*,-1,11*,8.3*,24*,1,LXRb hcDAF ctr=2;hcDAF12 conf=16*
CCCCSc1ncnc2c1ncn2C1CCCCO1 (stereo not given),0,5.4*,17*,/,2,5.9*,11*,6.0*,16*,1,
CCCCCCN1C[C@H](O)[C@@H](n2cc(COC(=O)c3ccccc3)nn2)C[C@@H]1c1ccccc1,-1,0,1,/,-1,0,/,/,/,/,
COc1ccc(CNc2nc3ccccc3n2C)c(OC)c1,-1,6.4*,13*,-1,3,0,12*,7.4*,15*,0,
COc1ccc(-n2c(COc3ccccc3)nnc2SCC(=O)Nc2ccc(OCc3ccccc3)cc2)cc1,-2,-2,1,/,-2,/,/,/,/,/,
CN1C(=O)C[C@@](C#N)(C(=O)NCCc2ccccc2)[C@H]1c1ccccc1,-1,1,5,/,2,/,/,/,/,/,
COc1ccc(CC(=O)NNC(=O)c2ccc(Br)o2)cc1,-1,0,0,9,0,-1,/,/,/,/,
CCOC(=O)C(=C1Nc2ccccc2N1)n1c(-c2cccnc2)nc2ccccc21,0,5.1*,15*,/,3,/,7.7*,4.4*,13*,1,
CC(C)c1ccc(/C=C/C(=O)N2CCCCCC2)cc1,-2,0,-3,-5,-3,-2,/,/,/,/,
COc1ccc(S(=O)(=O)NC(C)C(=O)NCc2ccncc2)cc1C (stereo not given),-1,0,0,24,-1,-1,/,/,/,/,
CCN(CC)S(=O)(=O)c1cc(NC(=O)Cc2ccsc2)ccc1C,-1,-1,0,-10,-2,-1,/,/,/,/,
CSc1ncc(C(=O)Nc2ccccc2)cn1,-1,0,-1,15,4,-1,/,/,/,/,
COc1cccc(CNc2ccc(Br)cn2)c1O,1.1*,4.5*,19*,-1,6.8*,1,12*,6.1*,18*,1,LXRb hcDAF ctr=1;hcDAF12 conf=6.0*
O=C(Cc1cc(=O)[nH][nH]1)N/N=C/c1cccc(Cl)c1Cl,-1,0,0,-2,-1,-1,/,/,/,/,
COC(=O)c1cnc(SCc2ccc(Cl)cc2)n1C,-1,0,6,-29,0,0,/,/,/,/,
O=C(CCCc1cccs1)Nc1ccc2c(c1)OCO2,1,5.5*,22*,-5,3,6.0*,9.7*,6.7*,14*,1,
O=C(/C=C/c1ccccc1)Nc1scc(-c2ccccc2)c1C(=O)O,0,5.1*,15*,32,4,3,8.9*,8.6*,11*,1,
SMILES,ssDAF12 agonist,DAX1 inh-1,hgDAF12 agonist,PolyA inhibitor,hcDAF-12 act,DAX1 inh-2,DAX1 inh confirm,SF1 AF2mut Luc,hgDAF12 ag,LXR ag 2,others
COc1ccc(C(=O)Nc2ccc3c(c2)OCCO3)c(OC)c1,0,9.4*,22*,/,5.7*,2,13*,9.1*,17*,1,
CCc1ccc(NC(=O)c2cc(C)on2)cc1,-1,5.8*,13*,26,7.8*,1,11*,4.9*,13*,1,LXRb hcDAF ctr=1;hcDAF12 conf=6.8*
CCOc1ccc2nc(NC(=O)Nc3cccs3)sc2c1,1,9.2*,27*,0,7.9*,3,19*,13*,27*,1,LXRb hcDAF ctr=2;hcDAF12 conf=5
O=C(CSc1cnc2ccccc2n1)c1ccc(F)cc1,1.1*,5.4*,19*,-20,9.2*,-2,7.3*,4.4*,17*,1,LXRb hcDAF ctr=1;hcDAF12 conf=4
c1ccc(-c2nc(-c3ccncc3)no2)cc1,-1,0,8,-1,2,3,/,/,/,/,
O=C(Nn1cnnc1)c1ccncc1,-1,0,3,-2,0,1,/,/,/,/,
O=C(Cc1c(F)cccc1Cl)Nc1cccnc1,-1,0,0,1,2,0,/,/,/,/,
CCOC(=O)C1=C(C(=O)OCC)C2N(Cc3ccccc3)c3ccccc3[C@@]23C[C@@H](C(=O)OC)N(S(=O)(=O)c2ccc(C(F)(F)F)cc2)C3=N1 (stereo not given in full),-1,0,1,/,2,/,/,/,/,/,
CC(C)c1ccc(NC(=O)c2ccccc2NC(=O)C2CC=CCC2C(=O)O)cc1 (stereo not given),0,8.3*,15*,/,3,5.5*,3,3.6*,7,0,
